Experiment [1] in a line: NCI Yeast Anticancer Drug Screen. Data for the rad50 strain (AID 155).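 Also: 0% = growth of vehicle-only cultures of the same strain.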 The settings on record: S. cerevisiae rad50 strain growth inhibition, stronger effect = higher value. In short, it runs like this: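 Cells are treated with compound, grown, and their growth is then scored against vehicle-only cultures of the same repair-deficient yeast strain.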
The nature of experiment [2]: NCI Yeast Anticancer Drug Screen. Data for the mec2-1 strain (AID 157). The settings on record: S. cerevisiae mec2-1 strain, stronger effect = higher value. The essentials: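 Yeast mec2-1 mutant treated with compound. Readout: growth inhibition vs vehicle controls.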
The nature of experiment [3]: NCI Yeast Anticancer Drug Screen. Data for the sgs1 mgt1 strain (AID 161).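 Also: 0% = growth of cultures given vehicle only.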 The settings on record: S. cerevisiae sgs1 mgt1 strain, stronger effect = higher value. The essentials: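 Genetically altered yeast, compound exposure, growth inhibition relative to vehicle.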
Experiment [4] in a line: NCI Yeast Anticancer Drug Screen. Data for the cln2 rad14 strain (AID 165).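 Also: 0% = growth equal to vehicle treated cultures.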 The settings on record: S. cerevisiae cln2 rad14 strain, stronger effect = higher value. In short, it runs like this:
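cln2 rad14 yeast strain; compound exposure; growth inhibition read vs vehicle controls.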

Experiment [5] in a line: NCI Yeast Anticancer Drug Screen. Data for the bub3 strain (AID 167). The settings on record: S. cerevisiae bub3 mutant strain, stronger effect = higher value. In short, it runs like this: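 Part of a panel of yeast mutants defective in DNA damage repair or cell cycle regulation. Each strain is grown with compound, and inhibition is calculated relative to solvent-treated cultures.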

Experiment [6] in a line: NCI Yeast Anticancer Drug Screen. Data for the mlh1 rad18 strain (AID 175). As to conditions: S. cerevisiae mlh1 rad18 strain growth inhibition, stronger effect = higher value. The essentials: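 Yeast w/ defined DNA-repair lesions; compound exposure; growth vs vehicle controls → % inhibition.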
Where [7] appears, read: at 5.0 µM (retest, dose inferred, filed as 0.5).
Where [8] appears, read: at 50.0 µM (retest, dose inferred, filed as 5.0).

Compounds without any hit were thinned out: in the full panel of roughly 79,000, 15% have a hit. Values without a mark were called inactive. Activity calls are given as the source filed them. Rule as the data show it: active = growth inhibition above about 70%; inactive = the rest.

On to `CCCCCCN(CCCCCC)CCC(=O)c1ccc2cc(Cl)c3ccccc3c2c1`, for which the growth inhibition is 29% in experiment [1] (setting [7]); 90% (active) in experiment [1] (setting [8]); 78.4% (active) in experiment [1] (at 50.0 µM); -28% in experiment [2] (setting [7]); 95% (active) in experiment [2] (setting [8]); 82% (active) in experiment [2] (at 50.0 µM). For the same molecule, the growth inhibition was 33% in experiment [3] (setting [7]); 95% (active) in experiment [3] (setting [8]); 78.2% (active) in experiment [3] (at 50.0 µM); 3% in experiment [4] (setting [7]); 88% (active) in experiment [4] (setting [8]); 31.8% in experiment [4] (at 50.0 µM). Moreover, the growth inhibition in experiment [5] (setting [7]) was 5%; in experiment [5] (setting [8]), 94% (active); in experiment [5] (at 50.0 µM) it was 33.2%; in experiment [6] (setting [7]), 17%; in experiment [6] (setting [8]), 91% (active); in experiment [6] (at 50.0 µM), 87.8% (active).
For `Oc1ccc(Cc2cccc(Br)c2)c(O)c1`, the growth inhibition in experiment [1] (setting [7]) was -2%; in experiment [1] (setting [8]), 99% (active); in experiment [1] (at 50.0 µM) it was 99.3% (active); in experiment [2] (setting [7]), -4%; in experiment [2] (setting [8]), 99% (active); in experiment [2] (at 50.0 µM) it was 99.3% (active). Further, the growth inhibition was -2% in experiment [3] (setting [7]); 99% (active) in experiment [3] (setting [8]); 99.3% (active) in experiment [3] (at 50.0 µM); -9% in experiment [4] (setting [7]); 99% (active) in experiment [4] (setting [8]); 99.2% (active) in experiment [4] (at 50.0 µM). The growth inhibition was -3% in experiment [5] (setting [7]); 99% (active) in experiment [5] (setting [8]); 99.4% (active) in experiment [5] (at 50.0 µM); -3% in experiment [6] (setting [7]); 99% (active) in experiment [6] (setting [8]); 99.2% (active) in experiment [6] (at 50.0 µM).
Consider `O=C1C(=O)c2ccccc2C(O)=C1Sc1ccccc1`, for which the growth inhibition in experiment [1] (setting [7]) is 23%; in experiment [1] (setting [8]), 92% (active); in experiment [1] (at 50.0 µM), 95.2% (active); in experiment [2] (setting [7]), 20%; in experiment [2] (setting [8]), 89% (active); in experiment [2] (at 50.0 µM) it was 92.4% (active). For the same molecule, the growth inhibition is 44% in experiment [3] (setting [7]); 95% (active) in experiment [3] (setting [8]); 95% (active) in experiment [3] (at 50.0 µM); 41% in experiment [4] (setting [7]); 88% (active) in experiment [4] (setting [8]); 79.3% (active) in experiment [4] (at 50.0 µM). The growth inhibition in experiment [5] (setting [7]) is 15%; in experiment [5] (setting [8]) it was 94% (active); in experiment [5] (at 50.0 µM) it was 93.7% (active); in experiment [6] (setting [7]), 34%; in experiment [6] (setting [8]), 93% (active); in experiment [6] (at 50.0 µM) it was 95.5% (active).
Regarding `Cc1ccc(NC(=S)SCc2ccc(Cl)cc2)cc1Br`, the growth inhibition is 48% in experiment [1] (setting [7]); 99% (active) in experiment [1] (setting [8]); 90.5% (active) in experiment [1] (at 50.0 µM); 25% in experiment [2] (setting [7]); 99% (active) in experiment [2] (setting [8]); 93.2% (active) in experiment [2] (at 50.0 µM). The growth inhibition in experiment [3] (setting [7]) was 64%; in experiment [3] (setting [8]) it was 100% (active); in experiment [3] (at 50.0 µM) it was 91% (active); in experiment [4] (setting [7]), 48%; in experiment [4] (setting [8]), 99% (active); in experiment [4] (at 50.0 µM) it was 89.9% (active). Moreover, the growth inhibition was 65% in experiment [5] (setting [7]); 99% (active) in experiment [5] (setting [8]); 92.3% (active) in experiment [5] (at 50.0 µM); 38% in experiment [6] (setting [7]); 99% (active) in experiment [6] (setting [8]); 90.8% (active) in experiment [6] (at 50.0 µM).
In the case of `Cc1cc(C)c(Cc2cc(C(C)(C)C)cc(C)c2O)cc1Cc1cc(C(C)(C)C)cc(C)c1O`, the growth inhibition is -2% in experiment [1] (setting [7]); 10% in experiment [1] (setting [8]); 51.4% in experiment [1] (at 50.0 µM); -5% in experiment [2] (setting [7]); 24% in experiment [2] (setting [8]); 49.4% in experiment [2] (at 50.0 µM). Also, the growth inhibition in experiment [3] (setting [7]) is 2%; in experiment [3] (setting [8]) it was 27%; in experiment [3] (at 50.0 µM), 63.6%; in experiment [4] (setting [7]), -16%; in experiment [4] (setting [8]), 19%; in experiment [4] (at 50.0 µM) it was 69.3%. For the same molecule, the growth inhibition was -4% in experiment [5] (setting [7]); 26% in experiment [5] (setting [8]); 49.9% in experiment [5] (at 50.0 µM); 2% in experiment [6] (setting [7]); 33% in experiment [6] (setting [8]); 71% (active) in experiment [6] (at 50.0 µM).
In the case of `CCOCCOC(=O)c1cc([N+](=O)[O-])cc([N+](=O)[O-])c1`, the growth inhibition in experiment [1] (setting [7]) was -4%; in experiment [1] (setting [8]) it was 94% (active); in experiment [1] (at 50.0 µM) it was 60.2%; in experiment [2] (setting [7]), -5%; in experiment [2] (setting [8]) it was 98% (active); in experiment [2] (at 50.0 µM), 66.3%. Also, the growth inhibition in experiment [3] (setting [7]) was -3%; in experiment [3] (setting [8]), 93% (active); in experiment [3] (at 50.0 µM), 53.8%; in experiment [4] (setting [7]) it was -3%; in experiment [4] (setting [8]), 41%; in experiment [4] (at 50.0 µM), -1.5%. Moreover, the growth inhibition in experiment [5] (setting [7]) is -8%; in experiment [5] (setting [8]), 94% (active); in experiment [5] (at 50.0 µM), 91.7% (active); in experiment [6] (setting [7]) it was 2%; in experiment [6] (setting [8]), 98% (active); in experiment [6] (at 50.0 µM) it was 95.9% (active).
Take `Oc1c(N2CCOCC2)cc(-c2cc(N3CCOCC3)c(O)c3ccccc23)c2ccccc12`: the growth inhibition in experiment [1] (setting [7]) was 26%; in experiment [1] (setting [8]) it was 30%; in experiment [1] (at 50.0 µM), 82.2% (active); in experiment [2] (setting [7]), 35%; in experiment [2] (setting [8]) it was 38%; in experiment [2] (at 50.0 µM) it was 86.3% (active). The growth inhibition in experiment [3] (setting [7]) was -19%; in experiment [3] (setting [8]), 9%; in experiment [3] (at 50.0 µM), 50.3%; in experiment [4] (setting [7]), 9%; in experiment [4] (setting [8]), 21%; in experiment [4] (at 50.0 µM), 42.5%. Further, the growth inhibition in experiment [5] (setting [7]) was 16%; in experiment [5] (setting [8]) it was 43%; in experiment [5] (at 50.0 µM) it was 51.6%; in experiment [6] (setting [7]) it was 35%; in experiment [6] (setting [8]), 39%; in experiment [6] (at 50.0 µM), 80.5% (active).
Take `CC1(C)OC2OC(/C=C/[N+](=O)[O-])C3OC(C)(C)OC3C2O1` (stereo not given): the growth inhibition in experiment [1] (setting [7]) is 20%; in experiment [1] (setting [8]), 98% (active); in experiment [1] (at 50.0 µM), 8.25%; in experiment [2] (setting [7]) it was 3%; in experiment [2] (setting [8]) it was 98% (active); in experiment [2] (at 50.0 µM), 10.9%. Also, the growth inhibition in experiment [3] (setting [7]) is -17%; in experiment [3] (setting [8]), 97% (active); in experiment [3] (at 50.0 µM), 13.2%; in experiment [4] (setting [7]), 17%; in experiment [4] (setting [8]), 99% (active); in experiment [4] (at 50.0 µM), 5.45%. The growth inhibition in experiment [5] (setting [7]) was -9%; in experiment [5] (setting [8]) it was 97% (active); in experiment [5] (at 50.0 µM), 4.75%; in experiment [6] (setting [7]), 17%; in experiment [6] (setting [8]), 97% (active); in experiment [6] (at 50.0 µM) it was 27.4%.
With `O=C(O)c1cc2c(cc1CC(Cc1ccc3c(c1)CCCC3)C(=O)O)CCCC2` (stereo not given), the growth inhibition was 20% in experiment [1] (setting [7]); 95% (active) in experiment [1] (setting [8]); 86.3% (active) in experiment [1] (at 50.0 µM); 16% in experiment [2] (setting [7]); 98% (active) in experiment [2] (setting [8]); 73.3% (active) in experiment [2] (at 50.0 µM). The growth inhibition in experiment [3] (setting [7]) is 19%; in experiment [3] (setting [8]) it was 98% (active); in experiment [3] (at 50.0 µM), 70.2% (active); in experiment [4] (setting [7]) it was 9%; in experiment [4] (setting [8]) it was 96% (active); in experiment [4] (at 50.0 µM), 74.4% (active). The growth inhibition was 7% in experiment [5] (setting [7]); 98% (active) in experiment [5] (setting [8]); 76.2% (active) in experiment [5] (at 50.0 µM); 8% in experiment [6] (setting [7]); 96% (active) in experiment [6] (setting [8]); 82.5% (active) in experiment [6] (at 50.0 µM).
As for `OCC(O)C(O)C(/C=N/Nc1ccccc1)=N/Nc1ccccc1` (stereo not given), the growth inhibition in experiment [1] (setting [7]) was 11%; in experiment [1] (setting [8]), 45%; in experiment [1] (at 50.0 µM), 44%; in experiment [2] (setting [7]) it was 7%; in experiment [2] (setting [8]), 32%; in experiment [2] (at 50.0 µM), 13.7%. The growth inhibition was 10% in experiment [3] (setting [7]); 57% in experiment [3] (setting [8]); 47.4% in experiment [3] (at 50.0 µM); 51% in experiment [4] (setting [7]); 38% in experiment [4] (setting [8]); 13.4% in experiment [4] (at 50.0 µM). For the same molecule, the growth inhibition in experiment [5] (setting [7]) is 6%; in experiment [5] (setting [8]) it was -65%; in experiment [5] (at 50.0 µM), -5.35%; in experiment [6] (setting [7]) it was 2%; in experiment [6] (setting [8]) it was 61%; in experiment [6] (at 50.0 µM) it was 60.4%.

(Values after PubChem BioAssay (NCI).)
